Measured values as given in PubChem BioAssay AID2288 (National Center for Advancing Translational Sciences (NCATS), 2010).
Hit rate of the full screen: of about 340,000 compounds, fewer than 10 were called active. About 2% were inconclusive and are not listed. The call rests on the fitted dose curve; in most records, active means well fitted curve in the direction sought with a large enough effect; inconclusive means small, poorly fitted or top-dose-only effect, or another doubt; inactive means no such curve, though single readings can be large or run the other way. Only a sample is shown.

Assay: qHTS Assay for Modulators of miRNAs and/orActivators of miR-21;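 further: miR-21 action dims this reporter so a rising signal means less miR-21 action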
Conditions: HeLa miR-21 FLuc reporter, luciferase, 48 h; series mostly up to 38.3 µM
Description: MLSCN Grant: 1 R21 NS059478-01 Assay Provider: Qihong Huang, The Wistar Institute NCGC Assay Overview: MicroRNAs (miRNAs) are endogenously encoded small (~20-25 nucleotides), nonprotein-coding RNAs that are involved in post-transcriptional repression of target messenger RNAs (mRNAs) (Le and Hannon, 2004). Estimated to be involved in the regulation of 30% of all protein-coding mRNAs (Filipowicz et al., 2008), miRNAs play a significant role in many biological processes including cellular differentiation and tissue development (Ghildiyal and Zamore, 2009).
NCGC Assay Protocol Summary: Reagents: HeLa cells stably expressing firefly luciferase (FLuc) under the control of a CMV promoter (upstream) and a miR-21 binding sequence directly downstream of the gene. These cells endogenously express miR-21. Control compounds used were compound C3 (provided by collaborator), N6-phenyladenosine (MP Biomedicals, 0215379625), and DMSO. Assay Summary: 6uL of HeLa miR-21-FLuc cells in assay buffer (DMEM, Invitrogen #21063-029; 10% FBS, HyClone #SH30071.03) were dispensed at 2000cells/well (3.3 x 10^5 cells/mL) into Greiner solid-white TC-treated 1536-well plates using a Multidrop Combi (Thermo Fisher Scientific). Plates were incubated for one hour at 37 degree Celsius, 95% humidity, 5% CO2. These assay plates were then treated with 23nL of compound or DMSO using a Kalypsys pin tool, which allows for delivery of a 24-point titration of each compound to the assay plate, with a final compound concentration ranging from approximately 40uM to 5pM. Assay plates were then incubated for 48 hours. After incubation, plates were allowed to come to RT for one hour prior to delivery of 3uL of 3X luciferase detection reagent. After a 15 minute incubation to allow for cell lysis, luciferase activity was measured using a ViewLux CCD imager (PerkinElmer), with an average exposure time of 2-12 seconds. Keywords: NIH Roadmap, MLPCN, MLSMR, qHTS, miR-21, microRNA, firefly luciferase, FLuc.

outcome, inactive:
CCOc1ccc(CCNC(=O)c2ccc3c(c2)sc2nc(-c4ccc(F)cc4)cn23)cc1OCC
Cc1cc(NC(=O)c2ccc(-c3ccc(Cl)cc3)o2)cc(-c2nc3ncccc3o2)c1O
O=C(CSc1oc(-c2ccco2)nc1S(=O)(=O)c1ccccc1)c1ccc(Cl)cc1
COc1cccc(CNC(=O)Cc2csc3nc(-c4ccccc4)cn23)c1
Cc1ccc(NC(=O)c2ccc(CN3CC(=O)N4CCCCC4C3=O)cc2)c(Cl)c1 (stereo not given)
O=C(Cn1ncn2nc(-c3cccs3)cc2c1=O)NCc1cccc(Br)c1
Cc1ccc(C)c(OCC(=O)Nc2sc3c(c2C#N)CCCC3)c1C
COc1cccc(N2CCN(S(=O)(=O)c3cc(Br)cc4c3N(C(=O)C3CC3)CC4)CC2)c1
CCNS(=O)(=O)c1cc(-c2nnc(Nc3cccc(C(F)(F)F)c3)c3ccccc23)ccc1C
Cc1nn(-c2ccc(N3CCCCC3)nn2)c(C)c1CCC(=O)NCc1ccccc1F
CCOc1ccc(N(CC)C(=O)c2cc3c(=O)oc4ccccc4c3s2)cc1
CCCN(CCC)S(=O)(=O)c1ccc(C(=O)Nc2sc3c(c2C(=O)OC)CCN(CC)C3)cc1
COC(=O)c1ccccc1NC(=O)c1cc(-c2ccccc2O)no1
COC(=O)CC1Oc2ccccc2-n2cc(-c3ccccc3)nc21 (stereo not given)
CCc1cc2c(cc3c(=O)n(CC(=O)N4CCN(c5cc(Cl)ccc5C)CC4)ncn32)s1
CCOC(=O)c1ccc(NC(=O)Cn2cc(S(=O)(=O)Cc3ccccc3F)c3ccccc32)cc1
CCOC(=O)c1cnc2c(C)cc(C)cc2c1Nc1ccc(N2CCOCC2)cc1
Cc1cccc(CNC(=O)c2cnc3sc(N4CCCCC4)nn3c2=O)c1
Cc1nn(-c2ccc(N3CCCCC3)nn2)c(C)c1CCC(=O)NCc1ccc(F)cc1
Cc1cccc(-n2ccnc2SCC(=O)Nc2cccc3ccccc23)c1C
CCOc1ccc(C(=O)c2cn(Cc3ccccc3OC)c3ccc(F)cc3c2=O)cc1
CCOC(=O)c1cccc(NC(=O)c2cc(CN3CCCC3)on2)c1
O=C(Nc1ccc2nc(SCCOc3ccccc3Cl)sc2c1)c1ccco1
Cc1ccc2c(=O)cc(C(=O)Nc3sc4c(c3C(=O)NCc3cccnc3)CCCC4)oc2c1
Cc1ccc(CN2C(=O)SC(Nc3ccccc3)C2=O)cc1 (stereo not given)
O=C(CCS(=O)(=O)c1cc(Br)cc2c1N(C(=O)C1CC1)CC2)Nc1ccc(C(F)(F)F)cc1
O=S(=O)(c1ccc(C2CCCCC2)cc1)N1CCN(c2ccc(Cl)c(Cl)c2)CC1
O=C(NCCC1=CCCCC1)c1ccc2c(c1)N(Cc1ccccc1F)C(=O)c1ccccc1S2(=O)=O
CN(C)S(=O)(=O)c1ccc(C(=O)N(Cc2cccnc2)c2nc3c(F)cc(F)cc3s2)cc1
CCNC(=O)Cn1nc(C)n2c(cc3c(OC)cccc32)c1=O
CCn1cc(C(=O)N2CCN(c3cc(C)ccc3C)CC2)c(=O)c2cc(S(=O)(=O)N(C)C3CCCCC3)ccc21
CCC(=O)N1CCc2cc(CNC(=O)Nc3ccccc3Cl)ccc21
Cc1cc(C)c(NC(=O)c2cc3sc(Cl)cc3n2C)c(C)c1
COc1ccc(C(F)(F)F)cc1NC(=O)c1sc2nc(-c3cccs3)ccc2c1N
Cc1cc2n(n1)C(c1cc(C(C)(C)C)c(O)cc1O)Nc1ccccc1-2 (stereo not given)
CCc1ccc(C2C(C(=O)Nc3ccccc3)=C(C)Nc3c(C(=O)Nc4ccc(C)cc4)cnn32)cc1 (stereo not given)
Cc1ccc(C)c(N2C(=O)N(Cc3c(F)cccc3Cl)c3ccccc3S2(=O)=O)c1
Clc1cccc(-n2ncc3c(NCCc4ccccc4)ncnc32)c1
CCOc1ccc(N2CC(C)Cn3c2nc2c3c(=O)n(Cc3c(F)cccc3Cl)c(=O)n2C)cc1 (stereo not given)
CCc1cc2c(cc3c(=O)n(CC(=O)N4CCN(c5cc(Cl)ccc5C)CC4)nc(CC)n32)s1
COc1ccc(-n2ccnc(NCCc3ccc(Cl)cc3)c2=O)cc1OC
O=C1CCCc2cc(S(=O)(=O)N3CCCC(C(=O)NCc4ccccc4)C3)ccc2N1 (stereo not given)
CCOC(=O)c1c(NC(=O)c2cc(CC)on2)sc(C(C)=O)c1C
CCOc1ccc(N(CC)C(=O)C2CCN(S(=O)(=O)c3cccc4nonc34)CC2)cc1
COc1ccccc1C1C(C(=O)N2CCCCC2)=C(C)Nc2nc3ccccc3n21 (stereo not given)
O=C(Nc1c(-c2ccc(F)cc2)nc2ccccn12)c1cccc(F)c1
O=C(CCn1c(=O)c2sccc2n(Cc2ccc(F)cc2)c1=O)NCc1ccc2c(c1)OCO2
COc1cc(OC)cc(-c2nc3nc(C)c(CCC(=O)Nc4ccccc4)c(C)n3n2)c1
Cc1ccccc1-c1nc2scc(CCNC(=O)C(=O)Nc3ccc(F)cc3F)n2n1
Cc1cccc2nc(-c3ccc(Cl)s3)c(Nc3ccc4c(c3)OCCO4)n12
O=C(Cn1c(=O)n(Cc2ccccc2)c(=O)c2sc3ccccc3c21)Nc1ccccc1F
COc1ccc(-c2cc(-c3ccccc3)nc3c2COc2ccc(Cl)cc2-3)cc1
Cc1ccc(S(=O)(=O)c2nc(-c3cccs3)oc2N2CCCCC2)cc1
Cc1cccc(NC(=O)Cn2cc(S(=O)(=O)Cc3ccccc3Cl)c3ccccc32)c1
O=C(NC1CC(=O)N(c2ccc(F)cc2)C1)c1cccs1 (stereo not given)
COc1ccc(Cl)cc1S(=O)(=O)N1CCC(c2ccncc2)CC1
CC(C)CC(NS(=O)(=O)c1ccc2c(c1)oc(=O)n2C)C(=O)NCc1ccccc1Cl (stereo not given)
CCc1ccccc1NC(=O)CSc1nnc(-c2ccccc2)c(-c2ccccc2)n1
CCCc1nn2c(=O)cc(COC(=O)c3ccc(NC(=O)COc4ccc(F)cc4)cc3)nc2s1
CCOc1ccccc1CNC(=O)c1ccc2c(c1)nc1n2CCC(C)C1 (stereo not given)
COc1ccc2c(c1)C=C(C(=O)NCc1cc(Br)ccc1OC)CO2
CC(C)Cn1c(-c2ccc(S(=O)(=O)N3CCOCC3)cc2)csc1=Nc1cc(Cl)ccc1Cl
O=C(Cc1ccc(Cl)cc1)NCC(c1cccs1)S(=O)(=O)c1ccc(Cl)cc1 (stereo not given)
COc1cc(OC)c(NC(=O)c2cnc(N3CCCC3)nc2C)cc1Cl
Cc1ccc(C(=O)COC(=O)C(Cc2c[nH]c3ccccc23)NC(=O)c2ccc(Br)cc2)cc1 (stereo not given)
Cc1cc(N2CCN(c3cccc(C(F)(F)F)c3)CC2)n2nc(-c3ccccc3)nc2n1
CCCNC(=O)c1ccc(Cn2c(SCC(N)=O)nc3ccccc3c2=O)cc1
Cn1c(=O)c(C(=O)O)nn(-c2ccccc2)c1=O
Cc1ccc(OCC(=O)Nc2ccc(OCc3cc(=O)n4c(C)csc4n3)cc2)cc1C
COc1cc(OC)c(NC(=O)c2c3c(nn2C)-c2ccccc2SC3)cc1Cl
COC(=O)c1ccccc1NC(=O)Cn1c(=O)n(-c2cccc(C(F)(F)F)c2)c(=O)c2c(C)c(C)sc21
Brc1ccc2c(c1)NC(c1cccnc1)=NC(c1ccccc1)=N2
CCOC(=O)c1cc(-c2ccccc2)n(CCC(=O)Nc2ccccc2CC)c1C
COc1ccccc1-c1nnc(C2CCN(C(=O)c3ccc(Cl)cc3)CC2)o1
CCCCN(C)c1nnc(NC(=O)Nc2ccc(Br)c(C)c2)s1
CCOC(=O)Cn1c(=O)n(C2CCCCC2)c2nc(-c3cccc(OC)c3)nc(C(N)=O)c21
Cc1cc(C)c(NC(=O)CCc2c(C)nc3c(c(C)nn3C(C)(C)C)c2C)c(C)c1
O=C(NC1CC(=O)N(c2ccc(F)cc2)C1)c1ccc(S(=O)(=O)N2CCCC2)cc1 (stereo not given)
Cc1ccc(-c2nnc(Nc3ccc(OCC(N)=O)cc3)c3ccccc23)cc1S(=O)(=O)NCC1CCCO1 (stereo not given)
O=C(c1ccc(Br)cc1)N(Cc1cccs1)c1ccc(F)cc1
CC1=C(C(=O)OCC2CCCCC2)C(c2c(F)cccc2Cl)CC(=O)N1 (stereo not given)
Cc1ccc(OCCSc2nc(C)c(Cc3ccccc3)c(=O)[nH]2)cc1
CCOc1ccc(-c2cc(C)n3nc(C(=O)Nc4ccc(C)c(C)c4)cc3n2)cc1
Cc1ccc2oc3c(c(=O)c2c1)C(c1ccc(O)cc1)N(Cc1ccc2c(c1)OCO2)C3=O (stereo not given)
COc1ccc(-c2cc(C(=O)Nc3sc4c(c3C(N)=O)CCCC4)no2)cc1
COc1cccc(-c2cc(C(=O)Nc3ccc(C)cc3)[nH]n2)c1
CCCCN(CC)CCCNC(=O)c1nn(C)c2c1CSc1ccccc1-2
Cc1ccccc1CNC(=O)c1cccc(NC(=O)c2nsc3ccccc23)c1
COc1cc(NC(=O)c2cc3ccc4cccnc4c3[nH]2)cc(OC)c1OC
Cc1nnc(NC(=O)CSc2nc3c([nH]c4ccccc43)c(=O)n2-c2cccc(Cl)c2)s1
Cc1ccc2nc(COc3ccccc3NC(=O)Nc3ccc(F)c(Cl)c3)cc(=O)n2c1
COc1ccc(-c2nc(Cn3c(=O)cc(C)c4c(C)nn(-c5ccccc5)c43)c(C)o2)c(OC)c1
CCOCCCNC(=O)c1ccc2nc(CCc3ccccc3)oc2c1
CCOc1cc(CNC(=O)c2sc3ncnc(N(C)C4CCCCC4)c3c2C)ccc1OC
Cc1ccc(C)c(Cn2c(C(=O)O)c(CNCc3cccs3)c3ccccc32)c1
